Experimental data published in PubChem BioAssay (NCI).
Compounds without any hit were thinned out: in the full panel of roughly 83,000, 20% have a hit.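 Testing used 96-well plates and a 48-hour single-concentration exposure. Example: -40 means 40% of the starting cells died.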 The source made the active and inactive calls. The calls were made as follows: active = growth percent below 10; inactive = the rest.

Key:
Experiment in all cases: NCI-60 one-dose screen, 48 h (100 = growth as untreated, 0 = no growth, -100 = all killed)
Settings in all cases: 10 µM unless noted
SR leukemia = tested on: SR leukemia
RPMI-8226 leukemia = tested on: RPMI-8226 leukemia
OVCAR-8 ovarian = tested on: OVCAR-8 ovarian
OVCAR-5 ovarian = tested on: OVCAR-5 ovarian
OVCAR-4 ovarian = tested on: OVCAR-4 ovarian
SK-OV-3 ovarian = tested on: SK-OV-3 ovarian
IGROV1 ovarian = tested on: IGROV1 ovarian
OVCAR-3 ovarian = tested on: OVCAR-3 ovarian
HS 578T breast = tested on: HS 578T breast
T-47D breast = tested on: T-47D breast
BT-549 breast = tested on: BT-549 breast
MDA-MB-435 melanoma = tested on: MDA-MB-435 melanoma
SW-620 colon = tested on: SW-620 colon
MCF7 breast = tested on: MCF7 breast
HCT-116 colon = tested on: HCT-116 colon
HCC-2998 colon = tested on: HCC-2998 colon
KM12 colon = tested on: KM12 colon
NCI/ADR-RES ovarian = tested on: NCI/ADR-RES ovarian

Measured: growth

O=C(c1ccccc1)c1cccc(C(Br)Br)c1
inactive: SR leukemia 43.8% | RPMI-8226 leukemia 84.4% | OVCAR-8 ovarian 93.7% | OVCAR-5 ovarian 125% | OVCAR-4 ovarian 95.4% | SK-OV-3 ovarian 94% | IGROV1 ovarian 70.5% | OVCAR-3 ovarian 97.5% | HS 578T breast 94.5% | T-47D breast 88.4% | BT-549 breast 99.4% | MDA-MB-435 melanoma 30.9% | SW-620 colon 66.3% | MCF7 breast 65.6% | HCT-116 colon 65.9% | HCC-2998 colon 94% | KM12 colon 75.2%

CCCCCCCCCCCCCCCCCC(=O)OCCCCCCCCCCCCC
inactive: SR leukemia 116% | RPMI-8226 leukemia 95% | OVCAR-8 ovarian 109% | OVCAR-5 ovarian 113% | OVCAR-4 ovarian 113% | SK-OV-3 ovarian 114% | IGROV1 ovarian 106% | OVCAR-3 ovarian 114% | HS 578T breast 122% | T-47D breast 98.4% | BT-549 breast 133% | MDA-MB-435 melanoma 109% | SW-620 colon 117% | MCF7 breast 114% | HCT-116 colon 111% | HCC-2998 colon 113% | KM12 colon 105%

CC(C)(C)[Si](C)(C)OC1[C@@H](O[Si](C)(C)C(C)(C)C)[C@@H](CNC(=O)NC(=O)NC(=O)CI)O[C@H]1n1cnc2c(NC(=O)Nc3ccccc3)ncnc21 (stereo partly specified)
inactive: RPMI-8226 leukemia 35.2% | OVCAR-5 ovarian 67.3% | OVCAR-4 ovarian 42.9% | SK-OV-3 ovarian 92.6% | HS 578T breast 67.4% | BT-549 breast 97.3% | MDA-MB-435 melanoma 93.2% | SW-620 colon 76.1% | MCF7 breast 70.8% | HCT-116 colon 38.5% | HCC-2998 colon 99.4% | KM12 colon 32.9%
active: SR leukemia 2.35% | OVCAR-8 ovarian -9.33% | IGROV1 ovarian -65.4% | OVCAR-3 ovarian -63.5% | NCI/ADR-RES ovarian 4.72%

CCc1c(C)c2ccc(O)c(-c3cc(-c4ccccc4)c(C#N)c(=O)[nH]3)c2oc1=O
inactive: SR leukemia 95.5% | RPMI-8226 leukemia 81% | OVCAR-8 ovarian 100% | OVCAR-5 ovarian 95.1% | SK-OV-3 ovarian 95.9% | IGROV1 ovarian 101% | OVCAR-3 ovarian 88.8% | HS 578T breast 118% | NCI/ADR-RES ovarian 99.9% | T-47D breast 85.9% | BT-549 breast 113% | MDA-MB-435 melanoma 114% | SW-620 colon 105% | MCF7 breast 84.7% | HCT-116 colon 95.7% | HCC-2998 colon 111% | KM12 colon 96.2%

Nc1c(C(=O)Nc2ccccc2)sc2nc3c(cc12)C(=O)CCC3
active: OVCAR-3 ovarian -19.4% | NCI/ADR-RES ovarian -6.39% | MDA-MB-435 melanoma -5.95%
inactive: SR leukemia 21.9% | RPMI-8226 leukemia 30.2% | OVCAR-8 ovarian 39.9% | OVCAR-5 ovarian 59.9% | SK-OV-3 ovarian 19.7% | IGROV1 ovarian 36.4% | HS 578T breast 37.5% | T-47D breast 47.1% | BT-549 breast 65.7% | SW-620 colon 27.2% | MCF7 breast 19.6% | HCT-116 colon 23.6% | HCC-2998 colon 21.9% | KM12 colon 19.9%

O=C(N/N=C\c1cc(Br)ccc1O)c1ccncc1
active: T-47D breast -3.65% | MCF7 breast 2.38%
inactive: SR leukemia 14.2% | RPMI-8226 leukemia 36.9% | OVCAR-8 ovarian 27.5% | OVCAR-5 ovarian 54.8% | SK-OV-3 ovarian 38.3% | IGROV1 ovarian 25.2% | OVCAR-3 ovarian 25.1% | HS 578T breast 76.5% | NCI/ADR-RES ovarian 12.4% | BT-549 breast 45.2% | MDA-MB-435 melanoma 64.1% | SW-620 colon 37.7% | HCT-116 colon 21% | HCC-2998 colon 42.7% | KM12 colon 25.8%

ClC1=NC(Cl)C(Cl)=N/C1=N\c1ncn[nH]1 (stereo unspecified)
active: SR leukemia -60.4% | RPMI-8226 leukemia -8.16% | OVCAR-8 ovarian -1.21% | OVCAR-4 ovarian -70.3% | IGROV1 ovarian -50.2% | OVCAR-3 ovarian -82.2% | T-47D breast -38.3% | SW-620 colon -78.7% | MCF7 breast 5.67% | HCT-116 colon -70.2%
inactive: OVCAR-5 ovarian 85% | HS 578T breast 123% | NCI/ADR-RES ovarian 91.9% | BT-549 breast 91.4% | MDA-MB-435 melanoma 13.8% | HCC-2998 colon 53.6% | KM12 colon 26.4%

O=C(/C=C/c1ccc(F)cc1)N1CCN(C(=O)/C=C/c2ccc(C(F)(F)F)cc2)CC1
inactive: SR leukemia 114% | RPMI-8226 leukemia 124% | OVCAR-8 ovarian 105% | OVCAR-5 ovarian 109% | OVCAR-4 ovarian 116% | IGROV1 ovarian 122% | OVCAR-3 ovarian 113% | HS 578T breast 123% | NCI/ADR-RES ovarian 113% | T-47D breast 113% | BT-549 breast 115% | MDA-MB-435 melanoma 104% | SW-620 colon 106% | MCF7 breast 98.2% | HCT-116 colon 98% | HCC-2998 colon 102% | KM12 colon 108%

CS(=O)(=O)c1ccc(C(=O)N/N=C/c2cccc3ccccc23)cc1
inactive: SR leukemia 32.5% | RPMI-8226 leukemia 87.7% | OVCAR-8 ovarian 83.9% | OVCAR-5 ovarian 109% | OVCAR-4 ovarian 113% | IGROV1 ovarian 63.3% | OVCAR-3 ovarian 67.8% | HS 578T breast 85.1% | NCI/ADR-RES ovarian 73.5% | T-47D breast 85.3% | BT-549 breast 87.6% | MDA-MB-435 melanoma 17.1% | SW-620 colon 63.2% | MCF7 breast 44.9% | HCT-116 colon 61.8% | HCC-2998 colon 84.5% | KM12 colon 50.8%

COc1cc(NCCC2CCCCN2)c2ncccc2c1OC (stereo unspecified)
active: IGROV1 ovarian 4.24% | OVCAR-3 ovarian 4.97% | MDA-MB-435 melanoma -62.6%
inactive: SR leukemia 73.8% | RPMI-8226 leukemia 68.2% | OVCAR-8 ovarian 62.7% | OVCAR-5 ovarian 115% | OVCAR-4 ovarian 36.8% | HS 578T breast 86.6% | NCI/ADR-RES ovarian 81.7% | T-47D breast 38% | BT-549 breast 91.6% | SW-620 colon 74.9% | MCF7 breast 57.3% | HCT-116 colon 46.9% | HCC-2998 colon 80.6% | KM12 colon 87.5%

O=C1/C(=C/N2N=C(c3ccc(Cl)cc3)CC2c2ccccc2O)SC(=S)N1c1cccc(C(F)(F)F)c1 (stereo unspecified)
inactive: SR leukemia 42% | RPMI-8226 leukemia 25.4% | OVCAR-8 ovarian 59.7% | OVCAR-5 ovarian 82.3% | SK-OV-3 ovarian 74% | IGROV1 ovarian 43.7% | OVCAR-3 ovarian 54.6% | HS 578T breast 71% | NCI/ADR-RES ovarian 56.4% | T-47D breast 27.4% | BT-549 breast 71.7% | MDA-MB-435 melanoma 64.6% | SW-620 colon 64.7% | MCF7 breast 15.7% | HCT-116 colon 45.5% | HCC-2998 colon 62.3% | KM12 colon 38%

CC(C)CCSc1nc(-c2ccc(F)cc2)c(C#N)c(N2CCCCC2)n1
inactive: SR leukemia 87.6% | RPMI-8226 leukemia 91.2% | OVCAR-8 ovarian 89.3% | OVCAR-5 ovarian 102% | OVCAR-4 ovarian 93.6% | IGROV1 ovarian 106% | OVCAR-3 ovarian 105% | HS 578T breast 99.1% | NCI/ADR-RES ovarian 99.2% | T-47D breast 79% | BT-549 breast 91.4% | MDA-MB-435 melanoma 100% | SW-620 colon 95.6% | MCF7 breast 93.6% | HCT-116 colon 88% | HCC-2998 colon 102% | KM12 colon 94.5%

Clc1ccccc1CNc1c2ccccc2nc2ccccc12
active: SR leukemia 0.495% | RPMI-8226 leukemia -26.9% | SW-620 colon 9.61% | MCF7 breast -0.21% | HCT-116 colon 8.1% | HCC-2998 colon -17.2%
inactive: OVCAR-8 ovarian 23.8% | OVCAR-5 ovarian 32.6% | OVCAR-4 ovarian 13.1% | IGROV1 ovarian 17.8% | OVCAR-3 ovarian 53.6% | HS 578T breast 50% | NCI/ADR-RES ovarian 23.8% | T-47D breast 30.4% | BT-549 breast 38.1% | MDA-MB-435 melanoma 27.2% | KM12 colon 22%
